Measurements: paper PMC5540273 (PLoS ONE, 2017)

Assays:
Details in all cases: concentration: 1 μM, replicates: in singlicate; n = 1
CTK = tested on: T1, CTK
T1 construct: gene MATK

DAPK1 = tested on: DAPK1
DAPK2 = tested on: DAPK2
DAPK3 = tested on: DAPK3
DCAMKL1 = tested on: T2, DCAMKL1
T2 construct: gene DCLK1

DCAMKL2 = tested on: T3, DCAMKL2
T3 construct: gene DCLK2

DCAMKL3 = tested on: T4, DCAMKL3
T4 construct: gene DCLK3

DDR1 = tested on: DDR1
DDR2 = tested on: DDR2
DLK = tested on: T5, DLK
T5 construct: gene MAP3K12
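Also: KINOMEscan kinase panel screen.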

Compound | %Inh (CTK) [%] | %Inh (DAPK1) [%] | %Inh (DAPK2) [%] | %Inh (DAPK3) [%] | %Inh (DCAMKL1) [%] | %Inh (DCAMKL2) [%] | %Inh (DCAMKL3) [%] | %Inh (DDR1) [%] | %Inh (DDR2) [%] | %Inh (DLK) [%]
Cc1ccc(NC(=O)Nc2ccc(Cl)cc2)cc1-c1ccc(C(=O)Nc2ccncc2)cc1 [GSK1398472] | 0 | 16 | 0 | 15 | 18 | 0 | 0 | 99.8 | 64 | 0
CNc1cc(-c2ccc3c(N)n[nH]c3c2)nc(N)n1 [GSK2224810] | 0 | 18 | 17 | 37 | 16 | 0 | 28 | 0 | 13 | 29
CS(=O)(=O)CCNCc1nc(-c2ccc3ncnc(Nc4ccc(OCc5ccccc5)c(Cl)c4)c3c2)cs1.Cl [GW582764] | 0 | 0 | 0 | 0 | 13 | 0 | 6 | 99.8 | 40 | 50
COC(=O)c1cccc(NC(=O)NC2CCN(c3ccnc(Nc4ccc(OC)cc4)n3)C2)c1 (centres unmarked) [GSK1379746] | 0 | 0 | 0 | 0 | 8 | 0 | 0 | 11 | 46 | 35
O=C1NC(=O)C(c2ccc(Cl)cc2)=C1Nc1ccc(O)cc1 [SB-340867] | 0 | 0 | 0 | 0 | 0 | 0 | 0 | 0 | 0 | 0
Cn1cnc2c(N)ncnc21 [SKF-97623] | 0 | 100 | 0 | 0 | 0 | 0 | 11 | 0 | 30 | 6
CNC(=O)c1ccc(C)c(-n2c(C)cc(OCc3ccc(F)cc3F)c(Br)c2=O)c1 | 0 | 0 | 0 | 0 | 0 | 0 | 0 | 0 | 0 | 0
COc1cccc(CNC(=O)NC2CCN(c3ccnc(Nc4ccc(F)cc4)n3)C2)c1 (centres unmarked) [GSK1379723] | 22 | 0 | 22 | 7 | 9 | 0 | 0 | 7 | 0 | 0
Nc1nccc(-c2c(-c3ccc(F)cc3)ncn2C2CCN(Cc3ccccc3)CC2)n1 [SB-219980] | 11 | 0 | 0 | 0 | 0 | 0 | 13 | 86 | 74 | 0
COc1ccc(Nc2nccc(N3CCC(NC(=O)c4cc5ccccc5s4)C3)n2)cc1 (centres unmarked) [GSK1379738] | 0 | 0 | 0 | 25 | 14 | 0 | 0 | 80 | 23 | 28
COc1ccc(Nc2nccc(-c3ccc(NC(=O)c4cc5cc(F)ccc5[nH]4)cc3)n2)cc1 [GSK1229496] | 0 | 55 | 5 | 1 | 11 | 0 | 0 | 63 | 26 | 36
Nc1ncnc2occ(-c3ccc4c(c3)CCN4C(=O)Cc3cc(F)ccc3F)c12 [GSK2645446] | 0 | 0 | 0 | 0 | 10 | 0 | 0 | 0 | 25 | 8
Cc1ccc(-c2nc(Nc3ccncc3)c3ccccc3n2)s1 [GSK189015] | 8 | 11 | 0 | 10 | 17 | 30 | 15 | 61 | 2 | 0
CS(=O)(=O)Cc1ccc(Nc2nccc(-c3c(-c4cccc(NC(=O)C5CCCCC5)c4)nn4ncccc34)n2)cc1 [GSK350559] | 38 | 0 | 9 | 0 | 0 | 15 | 0 | 96.6 | 54 | 41
c1ccc(-c2ccnc3[nH]ccc23)cc1 [SB-693578] | 0 | 0 | 0 | 19 | 16 | 0 | 0 | 23 | 26 | 37
O=C1NC(=O)C(c2ccc(Cl)cc2)=C1Nc1cccc(Cl)c1 [SB-317651] | 16 | 8 | 0 | 18 | 18 | 0 | 17 | 0 | 16 | 16
Cc1c(Cn2c(C)c(C)n3c(=O)cc(N4CCOCC4)nc23)cccc1C(F)(F)F [GSK2328680] | 0 | 0 | 0 | 3 | 0 | 21 | 5 | 0 | 11 | 14
